This excerpt belongs to a sample that is enriched for hits.
VDR inhibitor: vitamin D3 receptor (human) inhibition; P11473; actives 0.93% (n = 400,000); Potency, µM, without a hit: max response, negative = inhibition, most hits filed as inhibitors; VDR-SRC2-3 peptide fluorescence polarization, 2 h; note: % is set by controls: 0 for no effect and ±100 for the full control effect
Target sequence (P11473 whole entry, looked up): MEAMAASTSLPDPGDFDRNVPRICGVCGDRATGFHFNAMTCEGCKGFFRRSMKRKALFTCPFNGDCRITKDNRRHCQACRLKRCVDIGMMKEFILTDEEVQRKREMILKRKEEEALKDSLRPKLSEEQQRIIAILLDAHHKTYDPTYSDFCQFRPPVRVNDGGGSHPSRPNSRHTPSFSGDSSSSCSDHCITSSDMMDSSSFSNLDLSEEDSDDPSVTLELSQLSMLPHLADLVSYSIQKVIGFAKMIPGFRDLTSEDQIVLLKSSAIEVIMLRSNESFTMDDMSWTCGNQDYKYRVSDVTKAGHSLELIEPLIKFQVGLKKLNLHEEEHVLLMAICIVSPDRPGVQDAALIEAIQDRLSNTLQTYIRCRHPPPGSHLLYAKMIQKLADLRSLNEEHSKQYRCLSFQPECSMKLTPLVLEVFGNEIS
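Signal is fluorescence polarization, reporting how far test compounds block the interaction of VDR with the SRC2-3 coregulator peptide after a 2 h room-temperature incubation.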
G9a inh: inhibitors of human histone lysine methyltransferase G9a; actives 8.8% (n = 350,000); Q96KQ7; Potency, µM (series often up to 102 µM), inactives show top-dose activity, negative = inhibition, actives largely listed as inhibitors; AID 504332; G9a H3K9 monomethylation, AlphaScreen, 2 h; note: % is set by controls: 0 for no effect and ±100 for the full control effect; nearly all actives have a fitted effect of over 75% in size
Target sequence (Q96KQ7 913-1193 limits assumed): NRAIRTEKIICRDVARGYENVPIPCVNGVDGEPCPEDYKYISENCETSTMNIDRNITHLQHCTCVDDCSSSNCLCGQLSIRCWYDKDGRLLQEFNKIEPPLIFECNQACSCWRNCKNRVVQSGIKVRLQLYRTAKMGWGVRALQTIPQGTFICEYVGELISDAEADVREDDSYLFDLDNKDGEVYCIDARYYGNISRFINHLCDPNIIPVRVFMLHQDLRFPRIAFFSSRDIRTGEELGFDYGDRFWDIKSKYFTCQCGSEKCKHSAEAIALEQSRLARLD
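Readings reflect AlphaScreen signal from monomethyl-H3K9 antibody detection. HMT at 20 nM; substrate b-H3K9 500 nM; cofactor SAM 20 uM; 2 h RT reaction; compounds tested as titrations in qHTS with 15 min preincubation.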
Sfp PPTase inh: blocks B. subtilis Sfp PPTase activity; actives 3.5% (n = 310,000); Biochemical Sfp PPTase activity, qHTS; Potency, µM, for the others: largest response in the series, negative = inhibition, usual class: inhibitors; Q9F4F7;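 note: the enzyme is Sfp with the accession as filed and its product quenches rhodamine fluorescence; 0% = enzyme reaction without inhibitor and -100% = no enzyme wells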
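Compounds were incubated with enzyme (final 15 nM) for 15 min at room temperature before substrate addition started the reaction. Fluorescence at 525 nm excitation, 598 nm emission was recorded immediately and after 30 minutes.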
ALOX12 inh: inhibitors of human 12S-lipoxygenase ALOX12; purified 12hLO, xylenol orange hydroperoxide absorbance; P18054; Potency, µM (doses to about 108 µM), for the others: top-dose activity change, negative = inhibition, hits mostly inhibitors; actives 1.1% (n = 580,000); AID 1671190; note: % is set by controls: 0 for no effect and ±100 for the full control effect
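Hydroperoxide product was detected by ferrous iron/xylenol orange as the 573 to 405 nm absorbance ratio. Arachidonic acid at 40 uM (final) was turned over for 30 min at room temperature by 150 nM human 12hLO, pH 7.0 Hepes buffer, after 15 min compound preincubation.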
GRP78 ERSR act: inducers of ER stress response in human glioma cells; U87-MG GRP78 promoter luciferase reporter, 16 h; actives 0.02% (n = 420,000); Potency, µM, for the others: at the top dose activation, most hits filed as activators; note: series mostly up to about 76 µM; % of control where 0% means no effect; nearly all actives have a fitted effect of over 35% in size
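Stably transfected U87-MG human glioma cells carrying a GRP78-based luminescent sensor were seeded at 1000 cells/well, pin-dosed with compounds and incubated 16 h. Luciferase reagent was then added, and end-point luminescence was read after 10 min at room temperature.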
The depositor's hits bear a star; [ ] = another dose, or the depositor's remark. Calls come from the whole dose curve; as a rule, active = well fitted curve in the direction sought with a large enough effect; inconclusive = small, poorly fitted or top-dose-only effect, or another doubt; inactive = no such curve, though single readings can be large; an effect the other way counts as inactive or inconclusive. Potency is the fitted concentration of half-maximal effect.

What do the screens show for `CC1=C(C(=O)Nc2ccccc2)C(c2ccco2)C(C#N)=C(SCC(=O)OC(C)C)N1` (configuration not stated)?
VDR inhibitor: 37.8%; G9a inh: -15.4%[59 µM]; Sfp PPTase inh: 5.8%; GRP78 ERSR act: inconclusive

What do the screens show for `COc1ccc(Nc2nc3ccccc3nc2NS(=O)(=O)c2ccc(C)c(C)c2)c(OC)c1`?
ALOX12 inh: 3.6%

Results for CC(=O)Nc1ccc(SCCCC(=O)c2cccs2)cc1 ?
ALOX12 inh: -53.7%

Results for Cc1ncc(CCl)c2c1OC(C)(C)OC2 ?
VDR inhibitor: 5.1%; G9a inh: inconclusive; Sfp PPTase inh: 44.7µM*; ALOX12 inh: inconclusive; GRP78 ERSR act: 5.1%

Results for Nc1ccc(N2CCCCCC2)cc1 ?
G9a inh: 3.55µM*; Sfp PPTase inh: 8.91µM*

Results for Cc1ccc(S(=O)(=O)N2CCC(C(=O)OCc3c(C)noc3C)CC2)cc1C ?
VDR inhibitor: -10.9%; G9a inh: 39.8µM*; ALOX12 inh: -6.3%; GRP78 ERSR act: -2.7%

What do the screens show for `C=C1c2cccc(OC)c2O[C@H](C(=O)OCC)[C@@H]1CCC(C)C`?
VDR inhibitor: -25.0%; G9a inh: 31.6µM*; Sfp PPTase inh: -1.0%; GRP78 ERSR act: -2.9%

Results for CC1CCc2c(sc(NC(=O)COC(=O)c3ccc(O)cc3)c2C#N)C1 (configuration not stated) ?
VDR inhibitor: -3.9%; G9a inh: 39.8µM*; Sfp PPTase inh: inconclusive; ALOX12 inh: -8.8%; GRP78 ERSR act: 3.4%

How did O=c1[nH]c2ccc(NC(=S)Nc3ccccc3Cl)cc2[nH]1 do in these assays?
VDR inhibitor: -5.8%; G9a inh: 14.1µM*; Sfp PPTase inh: 50.1µM*; ALOX12 inh: inconclusive; GRP78 ERSR act: -2.3%

Results for CCNC(=S)N/N=C1\CCCCc2ccccc21 ?
VDR inhibitor: -8.9%; G9a inh: inconclusive; Sfp PPTase inh: 5.4%; ALOX12 inh: inconclusive; GRP78 ERSR act: -2.6%

Results for Cc1cccc(OCc2nc(C#N)c(NCc3ccc4c(c3)OCO4)o2)c1 ?
VDR inhibitor: 4.8%; G9a inh: 35.5µM*; Sfp PPTase inh: 20.4%; ALOX12 inh: -20.8%; GRP78 ERSR act: -0.5%

Results for Cc1ccc(O)c(CN2CCCC(c3nc(CC(C)C)no3)C2)c1 (configuration not stated) ?
ALOX12 inh: 83.5%

What do the screens show for `CC(=O)NCC1CCCN(Cc2ccc(-c3ccccc3C#N)o2)C1` (configuration not stated)?
ALOX12 inh: 9.7%

What do the screens show for `Fc1ccccc1/C=C1\CCCC2=C1Nc1nnnn1C2c1ccccc1F` (configuration not stated)?
VDR inhibitor: inconclusive; G9a inh: 50.1µM*; Sfp PPTase inh: -24.6%; ALOX12 inh: -17.5%; GRP78 ERSR act: -4.7%

How did O=C(Cc1ccccc1)Nc1ccccc1N1CCCC1 do in these assays?
VDR inhibitor: 18.3%; G9a inh: 56.2µM*; Sfp PPTase inh: -0.2%; ALOX12 inh: -13.3%; GRP78 ERSR act: -4.7%

How did Cc1ccc2oc(C(=O)N3CCN(C(c4ccccc4)c4ccccc4)CC3)cc(=O)c2c1 do in these assays?
ALOX12 inh: 66.3%

What do the screens show for `COc1cc(CNc2ncc(-c3ccc(Cl)cc3)n2C)cc(OC)c1OC`?
VDR inhibitor: -19.7%; G9a inh: 4.47µM*; Sfp PPTase inh: -21.5%; ALOX12 inh: inconclusive; GRP78 ERSR act: -4.8%

What do the screens show for `CCc1sc2nc(SCC(=O)Nc3cc(C)on3)n(-c3cccc(OC)c3)c(=O)c2c1C`?
VDR inhibitor: -9.3%; G9a inh: -15.3%; Sfp PPTase inh: 56.2µM*; ALOX12 inh: 131.0%; GRP78 ERSR act: 3.1%

Results for N#Cc1nc(-c2ccccc2F)oc1N1CCN(C(=O)c2cccs2)CC1 ?
ALOX12 inh: 18.6%

What do the screens show for `Cc1cc(C)cc(NC(=O)C(c2ccccc2)n2cnc3c2c(=O)n(C)c(=O)n3C)c1` (configuration not stated)?
ALOX12 inh: -25.1%

What do the screens show for `O=C(c1ccc2cc[nH]c2c1)N1CCC(N2CC(OCC3CC3)C23CCOCC3)CC1` (configuration not stated)?
ALOX12 inh: 0.0%

How did O=C1NC2=C(C(=O)c3ccccc32)C(c2ccccc2)N1 (configuration not stated) do in these assays?
VDR inhibitor: -16.3%; G9a inh: inconclusive; Sfp PPTase inh: 8.8%; ALOX12 inh: -3.8%; GRP78 ERSR act: -2.3%

How did COC(=O)[C@@]1(Cc2ccccc2)[C@H]2c3cc(C(=O)N4CCCC4)n(CCSCCO)c3C[C@H]2CN1C(=O)c1ccccc1 do in these assays?
G9a inh: 25.1µM*; Sfp PPTase inh: -8.4%

What do the screens show for `COc1cccc(-c2nnc(SCC(=O)Nc3cc(C)on3)n2C)c1`?
VDR inhibitor: 0.7%; G9a inh: 50.1µM*; Sfp PPTase inh: 19.2%; ALOX12 inh: inconclusive; GRP78 ERSR act: -1.4%

Results for Cn1c(=O)[nH]c(=O)c2c1nc(SCC(=O)O)n2Cc1ccccc1 ?
VDR inhibitor: -18.9%; G9a inh: 22.4µM*; Sfp PPTase inh: 18.0%; ALOX12 inh: -34.3%; GRP78 ERSR act: -2.0%

What do the screens show for `N#CC[n+]1cccc(-c2ccccc2)c1`?
ALOX12 inh: -3.7%

How did COc1cc(OC)cc(C(=O)Nc2ccc3nc4c(c(Nc5ccc(OC)c(OC)c5)c3c2)CCCC4)c1 do in these assays?
VDR inhibitor: -10.0%; G9a inh: 17.8µM*; ALOX12 inh: inconclusive; GRP78 ERSR act: -10.3%

How did COCC(C)n1c(C)cc(C(=O)CSc2nnc(-c3ccncc3)n2-c2ccccc2)c1C (configuration not stated) do in these assays?
ALOX12 inh: -4.1%

How did Cn1cccc1C(=O)OCC(=O)Nc1ccc2c(c1)OCO2 do in these assays?
VDR inhibitor: 9.9%; G9a inh: -37.3%; Sfp PPTase inh: 22.0%; ALOX12 inh: 1.6%; GRP78 ERSR act: 8.1%

What do the screens show for `Cc1ccc(C2C(C#N)=C(N)OC3=C2C(=O)CCC3)cc1` (configuration not stated)?
ALOX12 inh: -14.8%

How did CSc1ccc(CNc2cccc(C(=O)O)c2C)cc1 do in these assays?
ALOX12 inh: 31.6%

Results for COc1ccc2nc([C@H]3CCN(Cc4ccccc4)C3)[nH]c2c1 ?
ALOX12 inh: 38.9%[176 µM]

Results for CCOc1ccc(CN2CCN(Cc3ccc4c(c3)c3ccccc3n4CC)CC2)cc1 ?
VDR inhibitor: -2.4%; G9a inh: 4.47µM*; ALOX12 inh: inconclusive; GRP78 ERSR act: -4.7%

Results for c1ccc(CNc2ncncc2-c2ccc3c(c2)OCO3)cc1 ?
VDR inhibitor: 28.2µM*; G9a inh: 3.6%[0.501 µM]; Sfp PPTase inh: -7.9%; ALOX12 inh: 25.1µM*; GRP78 ERSR act: -1.5%

Assay outcomes as filed in PubChem.
